Compound activity deposited in PubChem by The Scripps Research Institute Molecular Screening Center.
HTR5A inv ctr: inverse agonist of human HTR5A in OPRM1-OPRD1 counter-screen | hit rate 0.083% among 340,000 | P47898 | inhibition, % at 9.3 µM | HTR5A cell line, luminescence, inverse agonism; in the data active = inhibition mostly above about 23%, no sharp cut-off; inactive = mostly below about 18%;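 note: 0% = cells with DMSO and 100% = no-cell wells with DMSO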
Target sequence (P47898 whole entry, looked up): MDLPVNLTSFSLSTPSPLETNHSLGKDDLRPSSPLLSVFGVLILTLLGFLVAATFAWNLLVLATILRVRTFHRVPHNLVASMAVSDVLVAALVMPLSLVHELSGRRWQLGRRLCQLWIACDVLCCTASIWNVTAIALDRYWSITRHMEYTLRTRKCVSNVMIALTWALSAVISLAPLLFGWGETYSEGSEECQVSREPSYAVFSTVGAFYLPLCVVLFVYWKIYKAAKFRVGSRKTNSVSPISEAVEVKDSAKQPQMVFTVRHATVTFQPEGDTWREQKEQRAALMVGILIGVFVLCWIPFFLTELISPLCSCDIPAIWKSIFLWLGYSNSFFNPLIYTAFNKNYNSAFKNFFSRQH
OPRM1-OPRD1 inv: inverse agonist of human OPRM1-OPRD1 heterodimerization; cell-based MOR-DOR heterodimer luminescence, inverse agonism; inhibition, % at 9.3 µM; hit rate 0.21% among 340,000; in the data active = inhibition above about 22%, passing the limit was not always enough;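 note: 0% = cells with DMSO and 100% = wells without cells with DMSO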
HTR5A ag ctr: counter-screen for OPRM1-OPRD1 agonists: human HTR5A agonism; P47898; HTR5A agonist assay, luminescence, cell-based; activation, % at 9.3 µM; hit rate 0.61% among 340,000; AID 504692; in the data active = activation mostly above about 9.5%, no sharp cut-off; inactive = mostly below about 7.6%;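 note: 0% = cells with vehicle only and 100% = reference agonist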
MOR-DOR ag-1: OPRM1-OPRD1 heterodimerization agonism. activation, % at 9.3 µM. AID 504326. cells, luminescence. hit rate 0.3% among 340,000. P35372+P41143;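 note: 0% = vehicle-treated cells and 100% = reference agonist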
MOR-DOR ag-2: opioid heterodimer agonism, HTR5A counter-screen. shares compounds with HTR5A ag ctr. U2OS counter-screen cells, complementation luminescence, 3 h. activation, % at 9.3 µM. hit rate 13% among 800. AID 504913
HTR5A ag confirm: HTR5A (human) agonism, confirmation. shares compounds with HTR5A ag ctr. HTR5A agonist cell assay, luminescence. activation, % at 9.3 µM. hit rate 17% among 800. AID 504915; in the data active = activation above about 17%;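 note: 0% = cells with vehicle only and 100% = full reference agonist response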
Numbers without * were called inactive; / = not tested or not shown. A selection: hits, their analogues and other compounds. The true share with any hit is near 1.1%. Cut-off read from the data, not from the text of the source, unless noted: active = activation above about 18%; inactive = the rest.

SMILES	HTR5A inv ctr	OPRM1-OPRD1 inv	HTR5A ag ctr	MOR-DOR ag-1	MOR-DOR ag-2	HTR5A ag confirm
COc1ccc(C(=O)CC(=O)C(=O)NCCc2cccc(C)c2)cc1	-42	-9	16*	2	0	5
Cn1cc(S(=O)(=O)N2CCc3ccccc32)cc1C(=O)NC(C)(C)C	-21	-17	7	3	/	/
COc1ccc(/C=N\NC(=O)c2cc(OCC(F)(F)F)ccc2OCC(F)(F)F)cc1	1	-80	0	16	/	/
COc1ccc(Cl)cc1NC(=O)CN(C)CC(=O)Nc1cc(OC)c(OC)c(OC)c1	3	4	-1	-1	/	/
O=S(=O)(N/N=C\C=C\c1ccccc1)c1ccc(Br)cc1	-40	-26	19*	6	-1	3
COC(=O)/C=C1/SC(=NC(=O)c2cccc([N+](=O)[O-])c2)NC1=O	5	16	-1	-3	/	/
Cc1nc(NC(=O)CSc2ccc(-c3nc4ccccc4[nH]3)cn2)sc1C	-21	-42	17*	6	3	3
CN(C)S(=O)(=O)c1cccc(COC(=O)c2ccc(Cl)cc2O)c1	18	-3	16*	1	39*	-3
O=C1CC(c2ccccc2)Sc2ccccc2N1 (configuration not stated)	-47	12	17*	-3	2	3
O=C(NNC(=O)c1ccc2nc[nH]c2c1)c1ccccc1	-16	0	6	0	/	/
Cc1cc(OCC(=O)NN2C(=O)c3ccccc3C2=O)ccc1Cl	-11	11	-1	-2	/	/
CN(C(=O)c1cccc(NC(=O)Cc2ccc(NC(=O)C3CCCN(C(=O)CCc4ccccc4)C3)cc2)c1)C1CCC1 (configuration not stated)	-77	-20	20*	4	5	5
Cc1ccc2c(c1)/C(=C/c1ccccc1C)C(=O)N2	-6	-30	2	6	/	/
Cc1cccc(NC(=S)NC(C)CCc2ccccc2)c1 (configuration not stated)	-17	-34	7	6	/	/
CCOC(=O)c1c(NC(=O)CSc2n[nH]c(CNc3ccccc3)n2)sc(C)c1C	-12	-50	23*	9	6	4
O[C@@H]1C2CCCC1[C@]1(O)CCCCC1C2 (some centres not stated)	-47	16	19*	-4	1	2
CC(=O)CCn1cnc([N+](=O)[O-])n1	1	9	15*	-2	60*	-1
Cc1cc(OC(=O)c2ccccc2Cl)cc(=O)n1C	-3	-7	16*	2	123*	-4
c1ccc(-c2nnc(N3CCN(c4ccccn4)CC3)c3ccccc23)cc1	-1	1	0	0	/	/
Cc1cc(C(C)(C)C)cc(C)c1CC1=NCCN1	-236	4	90*	-1	0	90*
COc1cccc(CN2CCN(C(=S)NCc3ccc(Cl)cc3)CC2)c1	1	-3	0	1	/	/
CC(OC(=O)c1ccc(Cl)nc1)C(=O)Nc1ccc2c(c1)OCO2 (configuration not stated)	-53	12	19*	-3	1	2
Cc1ccc(C)c(S(=O)(=O)N/N=C/c2ccc(F)cc2)c1	-45	-3	15*	1	4	7
COc1cc(C(=O)NCC(=O)N/N=C/c2ccc(OC(=O)c3ccco3)cc2)cc(OC)c1OC	-9	11	22*	-2	1	4
CC1(c2cccc(Br)c2)NC(=O)N(CC(=O)Nc2ccc(F)cc2)C1=O (configuration not stated)	9	0	-3	0	/	/
SMILES	HTR5A inv ctr	OPRM1-OPRD1 inv	HTR5A ag ctr	MOR-DOR ag-1	MOR-DOR ag-2	HTR5A ag confirm
COc1cc(/C=C/C(=O)O)cc(OC)c1OC	-138	4	39*	-1	1	-4
C=CCn1c(Br)nc2c1c(=O)[nH]c(=O)n2C	-47	-1	18*	0	-1	-1
CC(=O)c1ccc(S(=O)(=O)Nc2ccc3c(c2)OCO3)cc1	8	10	-1	-2	/	/
COC(=O)c1c(NC(=S)NNC(=O)c2ccc(Cl)s2)sc(C(=O)N(C)C)c1C	6	7	2	-1	/	/
C/C(=N\NC(=O)c1nnn(-c2nonc2N)c1-c1ccc2c(c1)OCO2)c1ccc(C)cc1	-10	5	-1	-1	/	/
Oc1ccc(N2CCN(c3ncnc4sc(-c5ccccc5)cc34)CC2)cc1	-21	-41	26*	9	-2	-1
Cc1ccccc1/C=N/Nc1ncnc2nc[nH]c12	8	13	14*	-2	28*	3
O=C(NCc1ccco1)c1cc(C(=O)C2CC2)c[nH]1	-44	8	17*	-2	0	6
CCOC(=O)C1=C(O)/C(=C/c2ccc(-c3ccccc3C(=O)O)o2)SC1=Nc1ccc(OC)cc1	8	20	-1	-5	/	/
O=C1C(C=NCCCN2CCCC2=O)=C(O)c2ccccc21	-7	4	18*	-1	28*	13
O=[N+]([O-])c1ccc(NC2CCCCC2)nc1	7	2	-2	0	/	/
COc1cccc2sc(N3CCN(C(=O)c4ccco4)CC3)nc12	-35	16	19*	-2	19*	14
Cc1cccc(C(=O)OCC(=O)NN2C(=O)NC3(CCC(C)CC3)C2=O)c1O (configuration not stated)	-11	2	4	0	/	/
COC(=O)N1CCc2c(sc(NC(=O)C3COc4ccccc4O3)c2C(N)=O)C1 (configuration not stated)	-169	2	61*	0	3	43*
COc1ccc(CN2CC(C(=O)NCCCN3CCCCC3)CC2=O)cc1 (configuration not stated)	10	-2	6	0	/	/
CC[C@@]12C(=O)N(c3cccc(F)c3)C(=O)N1[C@H](c1ccc(Cl)cc1)[C@@H]1C(=O)N(C3CCCCC3)C(=O)[C@@H]12	-10	-47	15*	8	19*	11
CN(C)c1ccc(N=Nc2nc3ccccc3n2C)cc1	39	15	-10	-3	/	/
Cc1ccc(C(=O)N/C(=C\c2cccs2)C(=O)NCCc2c[nH]c3ccccc23)cc1	-46	-13	15*	2	20*	6
CCOc1nc(CC(C)C)c2c(c1C#N)CC(C)(C)OC2	3	-23	16*	4	6	-1
COc1cccc(NC(=O)c2cc(-c3ccncc3)nc3c(C)cc(C)cc23)c1	-9	-32	16*	7	6	8
Cc1ccccc1CN1CCN(c2nc3ccccc3s2)CC1	10	-19	-3	4	/	/
COc1cc(CC(NC(C)=O)C(=O)NC2CCN(c3nc(OC)nc(OC)n3)CC2)cc(OC)c1 (configuration not stated)	-5	9	2	-2	/	/
